The record followed here is PubChem BioAssay AID2315 (National Center for Advancing Translational Sciences (NCATS), 2010).

The term inhibition denotes the drop in the measured response relative to a control, in per cent.

Hit rate of the full screen: of about 290,000 compounds, about 27,000 (9.3%) were called active. The sample holds actives, similar compounds and a random draw of the others, so the mix is not that of the screen. Unmarked numbers belong to inactive results. Cut-off read from the data, not from the text of the source: active = inhibition mostly above about 28% (no sharp cut-off); inactive = mostly below about 43%.

The experiment can be described thus: A qHTS for Small Molecule Inhibitors of Shiga Toxin. Note: 0% is about no effect. The following applies: Vero cells, Shiga toxin protein synthesis inhibition reporter; at 38.7 µM, hits give high values. (In general: qHTS replaces the single test concentration by a dilution series.)
For the compound `NS(=O)(=O)c1ccc2nc(NC(=O)CS(=O)(=O)c3ccc(F)cc3)sc2c1`, the inhibition was -4.57%.

Take `CCSc1nc2sc3c(c2c(=O)n1-c1ccc(C)cc1)CCN(C)C3`: the inhibition is -6.21%.

As for `CN1CCN(c2ccc(NC(=O)c3ccccc3)cc2)CC1`, the inhibition is 47.5% (active).

For the compound `Cc1ccc2[nH]c3c(=O)n(CC(=O)NCCc4ccc(Cl)cc4)ncc3c2c1`, the inhibition was 21.6%.

`O=C(Nc1cccc2ncccc12)c1ccc(-c2ccc(Cl)cc2Cl)o1`: the inhibition was -17.2%.

As for `CN(Cc1nc2ccc(F)cc2[nH]1)Cc1nc(CC2CC2)no1`, the inhibition was 48% (active).

On to `Cn1c(S(=O)(=O)O)nc2ccccc21`, for which the inhibition is -9%.

On to `O=C(N/N=C/c1ccc([N+](=O)[O-])o1)c1cn(-c2ccccc2)nc1-c1ccc(F)cc1`, for which the inhibition is 8.71%.

In the case of `N#Cc1cccc(NC(=O)CN2CCCCCC2)c1`, the inhibition was 2.24%.

In the case of `Cc1cc(C(=O)NCCc2ccc(Cl)cc2)c(C)o1`, the inhibition is 87.4% (active).

With `O=S1(=O)N=C(N(CCO)/N=C/c2ccccc2F)c2ccccc21`, the inhibition is -5.12%.

In the case of `COc1ccc(CNc2c(CO)cnc3c2cnn3C)cc1`, the inhibition is -11.4%.

With `Cc1ccc(S(=O)(=O)NCC(=O)N(CC(=O)NCC2CCCO2)c2cccc(F)c2)cc1` (centres undefined), the inhibition is -9.17%.

Regarding `CC(C)(C)NC(=O)c1cc(NC(=O)c2ccco2)cc(NC(=O)c2ccco2)c1`, the inhibition was 24.3%.

Regarding `Cc1cccc(C(=O)OCC(=O)Nc2ccc(F)cc2)c1`, the inhibition was 27.4%.

With `CSc1cccc(NC(=O)CSc2ccccc2)c1`, the inhibition was 3.54% (active).

With `O=C(N/N=C/c1ccc(OCc2ccccc2)cc1)c1ccc(O)cc1`, the inhibition is 51.1%.

Consider `O=C(Nc1ccnn1C1CCN(C/C=C/c2ccc(F)cc2)CC1)C1CCCC1`, for which the inhibition was 12%.

On to `O=C(NCCc1ccc(Cl)cc1)C1CCCN1C(=O)NCc1ccccc1` (centres undefined), for which the inhibition was 2.06%.

Turning to `CN(CCc1ccccc1)c1ccc([N+](=O)[O-])cn1`, the inhibition is -3.15%.

For `COc1cc(C(=O)NCc2ccncc2)cc(Br)c1OCc1ccccc1`, the inhibition was -9.85%.

As for `CN(C)c1ccc(-n2cccc2/C=C2/SC(=Nc3ccc(F)cc3)NC2=O)cc1`, the inhibition was -12.2%.

As for `O=C(NC(=O)c1ccccc1)NC(=O)c1ccccc1`, the inhibition was -0.343%.

As for `O=C(COc1ccc(-n2cnnn2)cc1)Nc1ccccc1Cl`, the inhibition is -8.42%.

`CCc1ccc2oc(-c3ccc(N)cc3)nc2c1`: the inhibition is 47.9% (active).

For `Cc1ccc(S(=O)(=O)Nc2nc(C)cc(N/N=C/c3ccc(O)cc3)n2)cc1`, the inhibition is 9.39%.

`Oc1oc(-c2ccccc2Br)nc1/C=N/c1ccccn1`: the inhibition was 102% (active).

As for `Cc1occc(=O)c1OCc1c(Cl)cccc1Cl`, the inhibition is -6.59%.

`COc1cc(NC(=O)Nc2ccc(C)cc2)cc([N+](=O)[O-])c1`: the inhibition was -2.21% (active).

Regarding `Cc1ccc(/C=N/NC(=O)CSc2ccccn2)o1`, the inhibition was 17.6%.

As to `Cc1nonc1NC(=O)c1oc2ccccc2c1C`, the inhibition is 85.7% (active).

`COc1ccc(NC(=O)[C@H](NC(=O)[C@@H]2Cc3ccccc3CN2)c2ccccc2)cc1`: the inhibition is -2.7%.

For the compound `O=C1CCN(C(=S)NCCc2ccccc2)CC1`, the inhibition was 35.2%.

In the case of `CCCc1cc(=O)oc2c(C)c(OC(C)C(=O)NCC(O)c3ccccc3)ccc12` (centres undefined), the inhibition is -4.11%.

In the case of `CCOc1ccccc1NC(=O)Cc1cccs1`, the inhibition is -4.91%.

For `COc1ccccc1OCCOc1ccc(/C=C2\C(=N)N3N=C(C)SC3=NC2=O)cc1`, the inhibition was 2.39%.

Take `CC(=O)c1ccc(OCCN2CCOCC2)cc1`: the inhibition is 32.1%.

As for `O=C(COc1ccc(Cl)cc1Cl)N/N=C/c1ccccn1`, the inhibition was 8.65%.

For the compound `CCCCc1nc2cc(C(=O)N3CCCCC3CCO)ccc2o1` (centres undefined), the inhibition was 105% (active).

As to `C(=N/N1CCN(c2ccccc2)CC1)/c1cccs1`, the inhibition was 94.4% (active).

In the case of `Cn1c(Nc2ccccc2)cc(=O)n(C)c1=O`, the inhibition is -6%.

With `CCOc1ccc(-n2c(SCC(=O)Nc3ccc(OC)cc3)nc3sc4c(c3c2=O)CCN(C)C4)cc1`, the inhibition was 4.16%.

`Cc1ccc(C(=O)CNc2ccc(F)cc2)cc1`: the inhibition is 45.5% (active).

For `C#CCOc1ccccc1/C=C1/C(=O)ON=C1C`, the inhibition is 3.31%.

For the compound `COc1cccc(Cn2cc(/C=N/NC(=O)c3cc(O)cc(O)c3)c3ccccc32)c1`, the inhibition was -3.1%.

On to `Cc1ccc(OCC(=O)NC(C)c2ccccc2)cc1C` (centres undefined), for which the inhibition is -6.99%.

As to `COc1ccccc1N1CCN(c2ccc([N+](=O)[O-])nc2)CC1`, the inhibition was 34.5%.

In the case of `O=C(CCCOc1ccc(Cl)cc1Cl)NNC(=O)C1CCC1`, the inhibition is 27.9%.

In the case of `O=[N+]([O-])c1ccccc1NCc1ccccc1Cl`, the inhibition is 8.89%.

For `Cc1ccc(NC(=O)Cn2nnc(C(=O)NCc3ccco3)c2N)c(C)c1`, the inhibition was -2.94%.

`CCc1ccc(CNC(=O)C2CC(=O)N(CCc3ccc(C)cc3)C2)cc1` (centres undefined): the inhibition was -9.66%.

With `CCc1cc(=O)oc2c(C)c(OCC(=O)N3CC[C@@]4(O)CCCC[C@H]4C3)ccc12`, the inhibition is -4.55%.

Regarding `O=C1CCCN2N=C(SCC(=O)Nc3ccc(Br)cc3)SC2=N1`, the inhibition is -4.09%.

For `Cc1cc(C(=O)N/N=C/c2ccc(O)c([N+](=O)[O-])c2)c(C)n1-c1ccc(F)cc1`, the inhibition is 0% (active).

Turning to `CC1(C(=O)NCCc2c[nH]c3ccccc23)C=CC2(CCCCC2)N1C(=O)c1ccccc1` (centres undefined), the inhibition is 14.3%.

Regarding `COc1ccccc1NC(=O)CN(c1ccccc1OC)S(=O)(=O)c1ccccc1`, the inhibition was -1.35%.

`O=S(=O)(NC1CCCCC1N1CCCCC1)c1ccc(Cl)cc1` (centres undefined): the inhibition is -21.5%.

`Cn1c(SCC(=O)C(C)(C)C)nnc1-c1ccccn1`: the inhibition is 51.8%.

`COc1ccc(/C=C2\SC(=O)N(CCC(=O)NCCCn3ccnc3)C2=O)cc1`: the inhibition was 65.3% (active).

Take `COc1ccc(N(C)C(=O)C2CCN(S(=O)(=O)c3cccc4nsnc34)CC2)cc1`: the inhibition is 8.11%.

Take `COc1ccccc1OCc1nc2ccccc2s1`: the inhibition was 63.5% (active).

With `COc1cc(CN2CCC(C(N)=O)CC2)ccc1OCc1ccccc1`, the inhibition is 50.5% (active).

With `O=C(O)CCCN1C(=O)c2ccccc2Sc2ncccc21`, the inhibition is -5.85%.

For `Cc1ccn2c(c1)nc(=O)c1cc(S(=O)(=O)N3CCC(C)CC3)ccc12`, the inhibition was 14.3%.

Take `CC(=O)N1c2ccc(S(=O)(=O)N3CCC(C(=O)NCc4ccc(F)cc4)CC3)cc2CC1C` (centres undefined): the inhibition is -3.9%.

On to `Cc1ccccc1OC/C(O)=C(\C#N)c1nc2ccccc2[nH]1`, for which the inhibition is -10.2%.

On to `CCOc1ccc(CN(C)C(=O)c2ccc(=O)[nH]c2)cc1`, for which the inhibition is -3.04%.

For the compound `CCN(CC)S(=O)(=O)c1ccc(Cl)c(C(=O)NCCN2CCOCC2)c1`, the inhibition is -6.97%.

Turning to `COc1ccc(/C=N/NC(=O)c2ccc(Cl)cc2)cc1COC(C)=O`, the inhibition is -2.77%.

For the compound `O=C(N/N=C1\CCSC1)c1cc(Cl)ccc1O`, the inhibition was 35.8% (active).

With `O=C(Nc1cccc(O)c1)c1ccc(C(=O)c2ccccc2)o1`, the inhibition is 88% (active).

`COC(=O)Nc1ccc(S(=O)(=O)Nc2cc(OC)nc(OC)n2)cc1`: the inhibition is -3.18%.

As for `Cc1ccccc1CSc1nnc(-c2cccnc2)n1N`, the inhibition is 47.7% (active).

Take `Cc1nc2cc(NC(=O)Nc3cccc(F)c3)ccc2n1C`: the inhibition is 27.6% (active).

Regarding `CC(=O)Nc1cccc(NC(=O)CSc2nccn2Cc2ccc(F)cc2)c1`, the inhibition is -6.32%.

As for `CN(C)CCn1c(=S)[nH]c2ccc(Cl)cc2c1=O`, the inhibition is -8.18%.

On to `CC(=O)c1ccc(NC(=O)Nc2ccc([N+](=O)[O-])cc2C)cc1`, for which the inhibition was -6.96%.

As to `O=C(CN(c1cc(C(F)(F)F)ccc1Cl)S(=O)(=O)c1ccccc1)NCc1cccnc1`, the inhibition is -32%.

Take `CCc1ccccc1NC(=O)CSc1nnc(-c2ccncc2)o1`: the inhibition is 6.43%.

For the compound `C/C=C/C(=O)OCc1csc(CC(=O)Nc2ccccc2C)n1`, the inhibition is -12.5%.

Consider `COc1ccc(CNC(=O)c2ccc(Br)s2)cc1OC`, for which the inhibition was 31.8%.

`CCN(CC)c1ccc(NC(=O)CCc2nnc3ccc(N4CCCCC4)nn23)c(C)c1`: the inhibition is -1.98%.

Consider `CC(=O)Nc1ccc(S(=O)(=O)Nc2nc(-c3ccc(C(C)(C)C)cc3)cs2)cc1`, for which the inhibition is -13.5%.

As for `Cc1ccc(NC(=O)c2ccn(C(=O)Nc3ccccc3)n2)c(C)c1`, the inhibition was 92.2% (active).

`COc1ccc(C(CNCC(=O)Nc2ccccc2F)N(C)C)cc1` (centres undefined): the inhibition is 7.34%.

On to `O=C(O)c1ccc(/C=N/Nc2nc(N3CCCCC3)nc(N3CCCCC3)n2)cc1`, for which the inhibition was -6.74%.

As for `COc1cc(C(=O)OCc2ccc([N+](=O)[O-])cc2)cc(OC)c1OC`, the inhibition was -13.3%.

Take `COc1cccc(NC(=O)C2CCCN(c3ncnc4c3nc3n4CCCCC3)C2)c1` (centres undefined): the inhibition is -3.78%.

Consider `CN1CCN(c2ccc(S(=O)(=O)N3CCCCC3)cc2NC(=O)Cc2ccccc2F)CC1`, for which the inhibition is -8%.

Turning to `CCN(CC)S(=O)(=O)c1ccc(N2CCOCC2)c(NC(=O)C2COc3ccccc3O2)c1` (centres undefined), the inhibition is 4.87%.

Turning to `COC(=O)c1ccc(C(=O)OC)c(NC(=S)N2CCN(c3ccc(F)cc3)CC2)c1`, the inhibition is -8.17%.

With `O=C(c1ccc2c(c1)OCO2)N1CCN(C(=O)c2ccco2)CC1`, the inhibition was 17%.

Turning to `COCC(C)n1c(C)cc(C(=O)COc2ccc(C)nc2[N+](=O)[O-])c1C` (centres undefined), the inhibition is 27%.

For the compound `COc1ccccc1N1CCN(S(=O)(=O)CCNC(=O)c2ccc(OC(C)C)cc2)CC1`, the inhibition is -4.39%.
